Bioassay records: PubChem, National Center for Advancing Translational Sciences (NCATS)
In the library only some 3.1% were active in any assay of this set; here they are far more common.
S16 viability = Cell viability qHTS assay in S16 Pmp22-F2sN cells. S16 Pmp22-F2sN Schwann cells viability, CellTiter-Glo, 24 h. Potency, µM (highest dose often 57.5 µM), without a hit: at the top dose activity change, negative = cytotoxicity, most hits filed as cytotoxic. 43,000 compounds, 0.48% hits. AID 1508642, 2021; note: nearly all actives have a fitted effect of over 65% in size
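S16 Schwann cells carrying the Pmp22-F2sN reporter, seeded in 1536-well format, were exposed to library compounds for 24 h at 37C. Viability was read as CellTiter-Glo luminescence after 15 min at room temperature.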
p53null 39C tox = qHTS Screen for Compounds that Selectively Target Cancer Cells with p53 Mutations: Cytotoxicity of p53 Null Cells at the Nonpermissive Temperature. 55,000 compounds, 0.97% hits. Potency, µM (highest dose often 46.1 µM), without a hit: top-dose activity, negative = cell killing, actives largely listed as cytotoxic. H1299 p53-null (neo) cells, 39C, ATPlite viability, 24 h. AID 904, 2007;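 note: 0% = DMSO only and -100% = full killing by 100 µM tamoxifen; nearly all actives have a fitted effect of over 50% in size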
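Temperature-shift cytotoxicity format: compound titrations on p53-null or A138V-expressing H1299 cells held 24 hr at 39C, cell ATP then measured, AC50 from Hill model.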
PMP22 txn = Cell-based coincidence reporter assay to measure PMP22 gene transcription in S16 Pmp22-F2sN cells - Primary screen; S16 Pmp22-F2sN Schwann cells (luciferase reporters placed in the Pmp22 gene), FLuc/NLuc coincidence luminescence, 24 h; Potency, µM (highest dose often 57.5 µM), for inactives: at the top dose activity change, negative = inhibition, hits mostly inhibitors; 43,000 compounds, 2% hits; AID 1508649, 2021; active = clear falling dose curves in both reporters; inconclusive = both reporters move, but less clearly or upward; inactive = either reporter flat; the % is the NLuc reporter signal
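Transcriptional readout in edited S16(c9) cells: two luciferases reported from the Pmp22 locus, measured in turn after 24 h compound incubation.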
p53null 32C kill = qHTS Screen for Compounds that Selectively Target Cancer Cells with p53 Mutations: Cytotoxicity of p53 Null Cells at the Permissive Temperature. H1299-neo p53 null cells, ATP luminescence, 24 h, 32C. Potency, µM (top dose mostly 46.1 µM), without a hit: at the highest dose activity change, negative = cytotoxicity, usual class: cytotoxic. 55,000 compounds, 0.62% hits;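 note: 0% = DMSO only and -100% = full killing by 100 µM tamoxifen; nearly all actives have a fitted effect of over 55% in size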
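Cells lacking p53 (H1299-neo) are plated at 600 per well and allowed to settle overnight at 37C. Test compounds (up to 46 uM) are added and held 24 hours at 32C, then ATP is quantified by luminescence.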
SKOV3 invasion = Primary qHTS assay for Inhibitors of ovarian cancer metastasis using an organotypic tumor microenvironment (TME) model | SKOV3ip1-GFP adhesion/invasion on 3D omental model, fluorescence | Potency, µM (doses to about 45.8 µM), for the others: at the highest dose activity change, negative = inhibition, hits mostly inhibitors | 46,000 compounds, 0.1% hits;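 note: plate controls were DMSO wells for no effect and tomatine positive control wells for full effect; nearly all actives have a fitted effect of over 65% in size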
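Adhesion/invasion was scored as fixed GFP-labeled SKOV3ip1 cell counts (488/509 nm), normalized to DMSO and tomatine controls. Cancer cells in serum-free medium, with four compound doses (0.36-46 umol/L), sat 2 hr at RT then 16 hr at 37 C on a 48 hr fibroblast/mesothelial/ECM culture.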
pS6 MEF inh = Acumen qHTS Assay for Inhibitors of the mTORC1 Signaling Pathway in MEF (Tsc2-/-, p53-/-) Cells: Sytravon; 44,000 compounds, 0.78% hits; Potency, µM (titrated, usually from 38.3 µM), without a hit: top-dose activity change, negative = inhibition, hits mostly inhibitors; AID 493208, 2011; Tsc2-/- p53-/- MEF, phospho-rpS6 immunofluorescence/PI, 24 h;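 note: plate controls were DMSO for no effect and rapamycin for full effect; nearly all actives have a fitted effect of over 50% in size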
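Tsc2-/-, p53-/- MEFs (empty-vector stable line) in DMEM + 10% FBS were treated with compounds 24 h at 37 degree Celsius, fixed, and immunostained for phospho-rpS6 (Alexa-488) with propidium iodide counterstain. Laser-scanning cytometry gave % positive cells, normalized against 7.5 nM rapamycin and DMSO.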
* hit, by the source's call; i = inactive; ? = inconclusive; · = no result given. Unless noted, calls come from the whole dose curve; as a rule, active = well fitted curve in the direction sought with a large enough effect; inconclusive = small, poorly fitted or top-dose-only effect, or another doubt; inactive = no such curve, though single readings can be large; an effect the other way counts as inactive or inconclusive. Unless noted, % is set by controls: 0 for no effect and ±100 for the full control effect; potency is the fitted concentration of half-maximal effect.

SMILES	S16 viability	p53null 39C tox	PMP22 txn	p53null 32C kill	SKOV3 invasion	pS6 MEF inh
Cc1oc2ccc(O)c(CN3CCCC(C)C3)c2c1C(=O)Nc1ccccc1 (configuration not stated)	-3%	-15%	-19%	-3%	3%	15µM*
Cc1nc2c(C(=O)NCCc3ccccc3)c[nH]n2c(=O)c1Cc1ccccc1F	-16%	?	-31%	16µM*	i	0%
CSc1cccc(Nc2ncc3cc(-c4c(Cl)cccc4Cl)c(=O)n(C)c3n2)c1	·	·	·	·	-6%	·
COc1ccc(-c2ccc(CCC(=O)O)n2-c2ccccc2O)cc1	4%	-27%	-54%	-10%	-10%	13µM*
O=C(CO)N1CCC(c2[nH]nc(-c3ccc(Cl)cc3)c2-c2ccncn2)CC1	·	·	·	·	-15%	·
CCCNc1ncnc2onc(C)c12	?	2%	0%	-4%	1%	-3%
COc1ccc(Nc2c3c(nc4ccc(NC(=O)/C=C/c5cccc(OC)c5OC)cc24)CCCC3)cc1OC	?	3.2µM*	?	10µM*	5µM*	3.7µM*
COc1cccc2c1C(=O)c1c(O)c3c(c(O)c1C2=O)C[C@@](O)(C(=O)CO)C[C@H]3O[C@H]1C[C@H](N)[C@H](O)[C@H](C)O1	·	·	·	·	5%	·
COc1ccc(CCN2CCC(CNC(=O)c3cnn(-c4cccc(Cl)c4)c3C3CCN(C(=O)OC(C)(C)C)CC3)CC2)cc1	?	20µM*	?	4%	?	?
Cc1ccc(NC(=O)CSc2nnc3[nH]c(=O)cc(-c4ccccc4)n23)cc1Cl	5%	?	?	4µM*	-5%	-11%
Cc1ccn2c(Nc3ccccc3C)c(-c3ccc(N4CCOCC4)cc3)nc2c1	-7%	7%	-21%	22%	-8%	-1%
COc1ccc(C(=O)Nc2cccc(-c3cn4ccsc4n3)c2)cc1OC	-1%	13µM*	?	?	i	?
CCCCNC(=O)CSc1c2c(nc3ccc(Cl)cc13)CCCC2	40µM*	136%	?	8%	3%	?
O=S(=O)(NCC(c1cccs1)S(=O)(=O)c1ccccc1)c1ccccc1 (configuration not stated)	10µM*	5%	15µM*	-3%	i	?
Nc1ncnc2c1nc(Cl)n2[C@@H]1O[C@H](CO)[C@@H](O)[C@@H]1O	·	·	·	·	-11%	·
Cc1ccc(OC(=O)c2cc(-c3ccc4c(c3)OCCO4)on2)c(C)c1	2%	32µM*	11%	20µM*	-11%	-1%
Cc1ccc(-c2nc3n(n2)Cc2ccccc2-3)cc1	·	?	·	8.9µM*	·	·
Cc1cc(Nc2ncc3c(n2)N(C)C(=O)N(c2cc(NC(=O)c4cccc(C(F)(F)F)c4)ccc2C)C3)n(C)n1	·	·	·	·	2%	·
c1ccc(CSc2ccc(-c3ccco3)nn2)cc1	·	?	·	11µM*	·	·
CCOc1ccc(CCNC(=O)c2ccc(Nc3nc4ccccc4n4nnnc34)cc2)cc1OCC	-27%	-9%	?	-3%	-28%	-1%
Cc1ccc(CS(=O)(=O)c2ncc(Cl)c(C(=O)Nc3nc4ccc(C)cc4s3)n2)cc1	20µM*	-14%	6.5µM*	-20%	25µM*	0%
Cc1cc(N2CCCCC2)nc2ccc(NC(=O)/C=C/c3ccccc3OC(C)C)cc12	4%	-14%	-8%	4%	i	16µM*
Cc1ccc(CN2C(=O)C(=O)c3cc(Br)cc(C)c32)cc1	?	11µM*	?	?	13µM*	?
